This passage reports growth results from PubChem BioAssay (NCI).

Common to all, as to test: NCI-60 one-dose screen, 48 h (100 = growth as untreated, 0 = no growth, -100 = all killed)
In one assay the test system is SK-MEL-2 melanoma. The settings on record: 10 µM.
In another assay the test system is EKVX NSCLC. The settings on record: 10 µM unless noted.
The next assay has as its system SN12C renal. The conditions noted are these: 10 µM unless noted.
The subject of another assay is UO-31 renal. The settings on record: 10 µM unless noted.
The test system of another assay is TK-10 renal. The conditions noted are these: 10 µM unless noted.
The next assay relates to ACHN renal. The conditions noted are these: 10 µM unless noted.
In the next assay the test system is A498 renal. The settings on record: 10 µM unless noted.
The subject of the next assay is CCRF-CEM leukemia. The settings on record: 10 µM unless noted.
In the next assay the test system is MOLT-4 leukemia. The conditions noted are these: 10 µM unless noted.
A further assay relates to SR leukemia. The settings on record: 10 µM unless noted.
A further assay deals with RPMI-8226 leukemia. The conditions noted are these: 10 µM unless noted.
For the next assay, the system named is OVCAR-8 ovarian. The settings on record: 10 µM unless noted.
Another assay concerns OVCAR-5 ovarian. The conditions noted are these: 10 µM unless noted.
For the next assay, the system named is OVCAR-4 ovarian. The settings on record: 10 µM unless noted.
A further assay relates to SK-OV-3 ovarian. The settings on record: 10 µM unless noted.
Another assay deals with IGROV1 ovarian. The conditions noted are these: 10 µM unless noted.
In a further assay the test system is OVCAR-3 ovarian. The conditions noted are these: 10 µM unless noted.
The subject of another assay is HS 578T breast. The settings on record: 10 µM.
A further assay deals with NCI/ADR-RES ovarian. The settings on record: 10 µM unless noted.
Another assay deals with CAKI-1 renal. The settings on record: 10 µM unless noted.

Molecules are shown by their SMILES. This is part of a sample that, as a whole, favours compounds with a hit. Of some 83,000 tested, about 20% had one in any assay.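 Testing used 96-well plates and a 48-hour single-concentration exposure. Example: -40 means 40% of the starting cells died.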 Unmarked numbers belong to inactive results. Active and inactive are the calls of the source. Rule for the calls: active = growth percent below 10; inactive = the rest.

With `Cc1ccc2oc(=O)cc(-c3cc(-c4cc5ccccc5oc4=O)nc(N)c3C#N)c2c1`, the growth in the assay on SK-MEL-2 melanoma was 87.2%; in the assay with EKVX NSCLC, 79%; in the assay on SN12C renal, 68.2%; in the assay on UO-31 renal, 48.5%; with TK-10 renal it was 71.9%; in the assay with ACHN renal, 41.6%. Besides, the growth in the assay on A498 renal was 80.1%; with CCRF-CEM leukemia, 93.7%; in the assay with MOLT-4 leukemia, 93.9%; in the assay on SR leukemia it was 74.3%; in the assay on RPMI-8226 leukemia it was 72.9%; with OVCAR-8 ovarian it was 61.1%. Further, the growth was 101% in the assay on OVCAR-5 ovarian; 8.25% (active) with OVCAR-4 ovarian; 78.8% in the assay on SK-OV-3 ovarian; 81.6% in the assay on IGROV1 ovarian; 77.1% in the assay with OVCAR-3 ovarian; 70.7% in the assay on HS 578T breast. Further, in the assay with NCI/ADR-RES ovarian, the growth was 80.4%.
For `Nc1ncnc2c1ccn2-c1cccc(NC(=O)c2ccc(N3CCOCC3)c(C(F)(F)F)c2)c1`, the growth was 37.7% with SK-MEL-2 melanoma; 56% with EKVX NSCLC; 47.8% in the assay on SN12C renal; 22% in the assay on UO-31 renal; 30.9% with ACHN renal; 26.3% in the assay on CAKI-1 renal. In addition, the growth is 63.3% in the assay with A498 renal; 20.5% in the assay on CCRF-CEM leukemia; 47.8% in the assay on MOLT-4 leukemia; 51.8% in the assay with SR leukemia; 4.92% (active) in the assay on RPMI-8226 leukemia; 24.8% in the assay with OVCAR-8 ovarian. Also, the growth in the assay on OVCAR-5 ovarian is 72.9%; in the assay with OVCAR-4 ovarian, 104%; in the assay with SK-OV-3 ovarian, 77.3%; in the assay on IGROV1 ovarian, 40.5%; in the assay with OVCAR-3 ovarian it was 43.2%; in the assay on NCI/ADR-RES ovarian it was 26.2%.
For the compound `Cc1cc2c3c(cccc3c1)C(=O)c1ccccc1-2`, the growth is 105% in the assay with SK-MEL-2 melanoma; 78.1% in the assay on EKVX NSCLC; 97% with SN12C renal; 60.5% in the assay on UO-31 renal; 106% in the assay with TK-10 renal; 97.6% in the assay with ACHN renal. Moreover, the growth in the assay on CCRF-CEM leukemia was 118%; in the assay with MOLT-4 leukemia, 87.2%; in the assay with SR leukemia it was 96.6%; with RPMI-8226 leukemia, 109%; in the assay on OVCAR-8 ovarian it was 107%; with OVCAR-5 ovarian it was 100%. Moreover, the growth in the assay with OVCAR-4 ovarian is 94.8%; in the assay on SK-OV-3 ovarian, 107%; with IGROV1 ovarian it was 90.5%; with OVCAR-3 ovarian, 90.2%; in the assay on HS 578T breast, 99.6%; with NCI/ADR-RES ovarian it was 77.9%.
Regarding `OCCNC(=S)Nc1ccc(-c2nc(N3C[C@H]4CC[C@@H](C3)O4)c3cccn3n2)cc1`, the growth in the assay with SK-MEL-2 melanoma is -21.5% (active); in the assay on EKVX NSCLC, 1.72% (active); in the assay on SN12C renal it was 2.32% (active); with UO-31 renal, -13.8% (active); with TK-10 renal, -28.2% (active); in the assay on CAKI-1 renal, 6.32% (active). Besides, the growth in the assay with A498 renal was -37.5% (active); in the assay on MOLT-4 leukemia it was 16.7%; with SR leukemia, 11.1%; in the assay on OVCAR-8 ovarian, -7.06% (active); in the assay on OVCAR-5 ovarian, -4.85% (active); with OVCAR-4 ovarian, -7.17% (active). Further, the growth was -33.7% (active) in the assay with SK-OV-3 ovarian; -19.9% (active) with IGROV1 ovarian; -4.31% (active) in the assay with OVCAR-3 ovarian; -28.6% (active) in the assay on HS 578T breast; 3.87% (active) with NCI/ADR-RES ovarian.
As to `CCOC(=O)C1=C(C)NC(=O)NC1c1cc(=O)oc2ccc(C)cc12` (configuration not stated), the growth in the assay with SK-MEL-2 melanoma is 95.6%; with EKVX NSCLC, 95.2%; in the assay on SN12C renal it was 101%; in the assay on UO-31 renal, 93.1%; with TK-10 renal, 97.1%; in the assay on A498 renal it was 104%. Besides, the growth was 101% in the assay with CCRF-CEM leukemia; 99.1% in the assay on MOLT-4 leukemia; 97.1% in the assay on SR leukemia; 97.5% in the assay with RPMI-8226 leukemia; 102% with OVCAR-8 ovarian; 107% in the assay with OVCAR-5 ovarian. The growth is 106% in the assay on OVCAR-4 ovarian; 104% with SK-OV-3 ovarian; 103% in the assay with IGROV1 ovarian; 110% in the assay on OVCAR-3 ovarian; 109% with HS 578T breast; 102% in the assay on NCI/ADR-RES ovarian.
In the case of `COc1cc(NCCN(CC(C)C)CC(C)C)c2ncc(C)cc2c1`, the growth in the assay on SK-MEL-2 melanoma was 74.8%; in the assay with EKVX NSCLC, 74.9%; in the assay on SN12C renal, 74.7%; in the assay with UO-31 renal, 64%; with TK-10 renal, 139%; in the assay with CCRF-CEM leukemia, 86.4%. Besides, the growth in the assay on MOLT-4 leukemia is 54.9%; in the assay with SR leukemia it was 76.3%; with RPMI-8226 leukemia it was 62.6%; in the assay with OVCAR-8 ovarian, 68.7%; in the assay with OVCAR-5 ovarian, 111%; with OVCAR-4 ovarian, 34.6%. The growth is 88.8% with SK-OV-3 ovarian; 76.5% in the assay on IGROV1 ovarian; 1.71% (active) with OVCAR-3 ovarian; 100% with HS 578T breast; 76.5% in the assay on NCI/ADR-RES ovarian.
